This is a sample that favours compounds with a hit; in the whole collection about 17% have one here.
HepG2 viability – counter-screen for TGF-b inhibitors: cytotoxicity in HepG2 cells. HepG2 CAGA-GFP viability, ATP luminescence, 18 h. Potency, µM (series often up to 46.1 µM), most hits filed as cytotoxic. 410,000 tested, 0.76% active. AID 588856
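CellTiter-Glo luminescence gave cytotoxicity after 18 hours at 37 degrees C. The cells were HepG2 CAGA-GFP in 1% FBS DMEM, stimulated with 500 pg/mL TGF-beta after compound addition. %Activity was normalised to no-cell wells (complete cell-killing) and DMSO (no toxicity), and curves were fitted and classified.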
ATXN2 expr inh – reduces ATXN2 reporter expression in HEK-293 cells. HEK-293 ATXN2-luciferase reporter, luminescence, 24 h. 360,000 tested, 0.72% active. Potency, µM (top dose mostly 57 µM), most hits filed as inhibitors. AID 1745845; further: nearly all actives have a fitted effect of over 55% in size
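qHTS (up to 57 uM final) was run with 24 h compound exposure of reporter cells at 37 °C. Each well was multiplexed: SteadyGlo luminescence measured ATXN2-luciferase expression after a fluorogenic Gly-Phe-AFC viability readout (25 uM final).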
ATXN viability – viability counter-screen for ATXN expression inhibitors. Potency, µM (top dose mostly 56.7 µM), usual class: cytotoxic. 400,000 tested, 0.49% active. S2 cells (HEK-293 line with an ATXN2-luciferase reporter) viability, CellTiter-Fluor protease fluorescence, 24 h; further: nearly all actives have a fitted effect of over 40% in size
DT40 TDP1 CPT – growth inhibition of DT40 Tdp1-/-;hTDP1 cells with camptothecin (screen for TDP1 inhibitors); chicken DT40 Tdp1-/-;hTDP1 cells + 20 nM CPT, ATP luminescence, 48 h; Potency, µM (series often up to 46.2 µM), hits mostly inhibitors; 420,000 tested, 12% active; AID 686979; further: nearly all actives have a fitted effect of over 55% in size
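Cell growth measured by CellTiter-Glo luminescence after a minimum 48 h, 37 C compound exposure with 20 nM CPT in Tdp1-knockout DT40 cells stably expressing hTDP1, seeded 400/well; qHTS titration format.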
TGFb inhibitor – blocks TGF-b signaling | HepG2 CAGA-GFP TGF-b/SMAD3 reporter, GFP fluorescence, 18 h; TGF-beta stimulated, 500 pg/mL final | Potency, µM (highest dose often 46.1 µM), most hits filed as inhibitors | 410,000 tested, 1.2% active; further: nearly all actives have a fitted effect of over 65% in size
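TGF-beta reporter screen: HEPG2 CAGA-GFP, 1% FBS, 500 pg/mL TGF-beta final, 18 h; per-cell GFP summed per well; curves fitted and categorized by class.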
TDP1 cell noCPT – qHTS for Inhibitors of human tyrosyl-DNA phosphodiesterase 1 (TDP1): qHTS in cells in absence of CPT; DT40 Tdp1-/- hTDP1 cells, no CPT, ATP luminescence, 48 h; Potency, µM (highest dose often 46.2 µM), actives largely listed as inhibitors; 420,000 tested, 15% active; further: nearly all actives have a fitted effect of over 55% in size
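Seeded 400 DT40-hTDP1 cells/well (vehicle DMSO, no 20 nM CPT); pinned compounds; ≥48 hr at 37 °C; CellTiter-Glo luminescence as viability measure.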
A number is an active result; i = inactive; ? = inconclusive; nt = no result given; [ ] = another dose, or the depositor's remark. The call rests on the fitted dose curve; in most records, active means well fitted curve in the direction sought with a large enough effect; inconclusive means small, poorly fitted or top-dose-only effect, or another doubt; inactive means no such curve, though single readings can be large; an effect the other way counts as inactive or inconclusive.

SMILES	HepG2 viability	ATXN2 expr inh	ATXN viability	DT40 TDP1 CPT	TGFb inhibitor	TDP1 cell noCPT
CC(=O)Nc1ccc(-c2csc(NCc3ccccc3)n2)cc1	i	i	i	i	i	?
N#Cc1cc(NC(=O)C(=O)O)c(Cl)c(NC(=O)C(=O)O)c1	nt	i	i	nt	nt	nt
CC(=O)c1c(C)n(-c2cccc(Cl)c2)c2ccc(O)cc12	i	i	i	?	i	0.52µM
Cc1ccc(/C=C2/NC(=O)N(Cc3ccccc3F)C2=O)s1	i	i	i	?	i	i
CCc1cccc(NC(=O)c2ccc(CNS(=O)(=O)c3ccc4c(c3)C(C)(C)C(=O)N4C)cc2)c1	i	nt	nt	?	?	16.4µM
COc1ccc2c(c1)CCc1c-2nc2ccccc2c1N1CCOCC1	i	i	i	1.64µM	?	2.06µM
CCOc1ccc(NC(=O)Cn2cc(C(=O)c3ccc(OCC)cc3)c(=O)c3cc4c(cc32)OCCO4)cc1	i	i	i	13µM	i	5.8µM
CC(C)C(=O)Nc1ccc2nc(SCC(=O)N3CCc4ccccc43)sc2c1	i	?	?	10µM	i	4.1µM
CCOC(=O)c1ccc(NC(C)=O)c([N+](=O)[O-])c1	i	i	i	25.9µM	i	i
COc1ccc(C(=O)CSc2nnc(-c3cccnc3)n2Cc2ccco2)cc1	i	i	i	i	i	?
Cc1cc2n(n1)CCC(=O)N2Cc1ccc(C(=O)Nc2cc(Cl)ccc2C)cc1	i	i	i	?	?	21µM
O=C(COc1ccc(F)cc1Br)Nc1ccccc1N1CCOCC1	i	?	?	?	?	?
COc1cc(CNCc2ccccc2)c(Br)cc1OC1CCCC1	i	i[11.3 µM]	i	?	i	?
Cc1ccc(NC(=O)C2(C)CCN2Cc2cccc3c2OCO3)cc1O (stereo not given)	i	i	i	16µM	i	?
COc1cccc(NC(=O)CN2C(=O)CC(c3ccco3)Sc3ccccc32)c1 (stereo not given)	i	i	?	nt	i	nt
COc1ccc(-c2sc3cc4c(cc3c2C#CC2(N)CCCCC2)OCO4)cc1	i	?	nt	8.2µM	?	12µM
O=C(c1ccccc1)C1CN(c2ccccc2)CC1c1ccc(Cl)cc1 (stereo not given)	i	i	i	?	i	16.4µM
O=c1c(-c2cccnc2)nc2ccccc2n1C(CCc1ccccc1)c1nc2ccccc2[nH]1 (stereo not given)	nt	nt	nt	i	nt	i
COc1ccc(S(=O)(=O)N(CCCN2CCOCC2)Cc2cccc(OC)c2OC)cc1	i	i	i	i	i	i
CS(=O)(=O)N1CCc2cc(-c3csc(NC(=O)C(c4ccccc4)c4ccccc4)n3)ccc21	i	i	i	12µM	i	?
Cc1ccc(-c2nnc(SCC(=O)N/N=C/c3ccc(C)s3)n2-c2ccc(C)cc2)cc1	i	i	?	?	?	29.1µM
N#CC1=C(N)Nc2nc3ccccc3n2C1c1ccc(Cl)cc1 (stereo not given)	i	i	i	?	i	?
COc1ccc(-c2onc(C)c2C)cc1S(=O)(=O)N1CCN(c2cc(C)ccc2C)CC1	i	nt	nt	?	?	21µM
COc1ccccc1-c1nc(C#N)c(N2CCN(c3cccc(Cl)c3)CC2)o1	i	i	i	?	i	?
